Measurements taken from ChEMBL document CHEMBL1157539, “Thousands of chemical starting points for antimalarial lead identification” (Nature, 2010).
Where “and” joins values, the source holds several entries; their conditions need not be identical. Equal entries are not always repeated.

Assays:
Assay type in all cases: functional
[1] = test system: Plasmodium falciparum; assay: GSK_TCMDC: Inhibition of Plasmodium falciparum 3D7 in whole red blood cells, using parasite LDH activity as an index of growth. Test compounds present at 2uM
[2] = test system: Plasmodium falciparum; assay: GSK_TCMDC: Inhibition of Plasmodium falciparum Dd2 in whole red blood cells, using parasite LDH activity as an index of growth. Test compounds present at 2uM
[3] = test system: HepG2; assay: GSK_TCMDC: Percent inhibition of human HepG2 cell line. Test compounds present at 10uM.

| Compound | Inhibition [1] | Inhibition [2] | Inhibition [3] |
| --- | --- | --- | --- |
| CC[C@H]1CN2CC[C@@H]1C[C@H]2[C@H](O)c1cc(N2CCC(O)(c3ccc(Cl)cc3)CC2)nc2ccc(OC)cc12 | 100% | 98% | 21% |
| Cc1cc(CN2CCN(CCOC(c3ccccc3)c3ccccc3)CC2)ccc1O | 97% | 96% | 9% |
| CC[C@H]1CN2CC[C@H]1C[C@H]2[C@H](O)c1cc(-c2cccc(Cl)c2)nc2ccc(OC)cc12.Cl | 98% | 99% | 16% |
| CC(Cc1ccc(OCCCCOc2ccccc2)cc1)NCCCN1CCOCC1 (configuration not stated) | 98% | 78% | 98% |
| CC(=O)Nc1ccc(CN2CCC(N(C)c3cc(NC(=O)c4ccc(F)cc4)ccn3)CC2)cc1.O=C(O)C(F)(F)F | 95% | 5% | 0% |
| COc1cc(C(=O)NC2CCC(CN3CCC(c4c[nH]c5ccccc45)CC3)CC2)cc(Cl)n1 (configuration not stated) | 99% | 45% | 33% |
| CS(=O)(=O)Nc1ccc2[nH]cc(C3CCN(CC4CCC(NC(=O)/C=C/c5ccc(Cl)c(Cl)c5)CC4)CC3)c2c1 (configuration not stated) | 100% | 86% | 22% |
| CC[C@H]1CN2CC[C@H]1C[C@H]2[C@H](O)c1cc(-c2cccc(F)c2)nc2ccc(OC)cc12.Cl | 99% | 97% | 34% |
| CC(C)(C)c1ccc(Cn2nc(C(=O)N3CCN(C(=O)C4CCCO4)CC3)c3ccccc32)cc1 (configuration not stated) | 90% | 83% | 0% |
| C[C@H](Cc1ccc(OCCCCCCOc2ccccc2)cc1)NC[C@H](O)c1cccc(Cl)c1.Cl | 93% | 99% | 21% |
| O=C(/C=C/c1c(Cl)cccc1Cl)NC1CCC(CN2C3CCC2CC(c2c[nH]c4ccccc24)C3)CC1 (configuration not stated) | 95% | 18% | 40% |
| CCCCCc1cc(O)c2c(c1)OC(C)(C)CC2C1=CCN(Cc2cnc3ccccc3c2)CC1.Cl.O (configuration not stated) | 98% | 98% | 27% |
| CC(=O)Nc1ccc(OCCN(CC(C)(C)C)c2ccc(C#N)c(C(F)(F)F)c2)c(Cl)c1 | 87% | 93% | 0% |
| CC(C)/C(=C(/F)CN1C(=O)C(NC(=O)c2cc3ccccc3[nH]2)C(=O)N(c2ccccc2)c2ccccc21)c1ccccc1 (configuration not stated) | 98% | 82% | 7% |
| Cc1cc(N)nc2ccc(CNCCc3ccccc3Br)cc12.Cl | 100% | 77% | 28% |
| Cc1cc(C2CCCCN2C)ccc1-c1ccc(C(=O)N2CCc3cc4c(cc32)C2(CCN(C)CC2)CO4)cc1.Cl (configuration not stated) | 95% | 94% | 37% |
| O=C(/C=C/c1ccc(Cl)c(Cl)c1)NC1CCC(N2CCC(c3c[nH]c4ccccc34)CC2)CC1 (configuration not stated) | 100% | 69% | 41% |
| C=C[C@H]1CN2CC[C@H]1C[C@H]2[C@H](O)c1ccnc2ccccc12 [CINCHONIDINE] | 100% | 3% | 9% |
| CC[C@H]1CN2CC[C@@H]1C[C@H]2[C@H](O)c1cc(N2CCCC(C)(C)C2)nc2ccc(OC)cc12 | 100% | 72% | 25% |
| Cc1[nH]c2ccccc2c1C1=CCN(CCCCC2(C)C(=O)Nc3ccccc32)CC1 (configuration not stated) | 94% | 89% | 8% |
| Oc1ccc(CN2CCN(CCOC(c3ccc(F)cc3)c3ccc(F)cc3)CC2)cc1Cl | 96% | 87% | 19% |
| O=C(/C=C/c1ccc(Cl)c(Cl)c1)N1CCC(CN2C3CCC2CC(c2c[nH]c4ccccc24)C3)CC1 (configuration not stated) | 100% | 66% | 84% |
| Cc1cc(O)cc2c(C3CCN(CC4CCC(NC(=O)/C=C/c5ccccc5Cl)CC4)CC3)c[nH]c12 (configuration not stated) | 99% | 84% | 21% |
| O=C1COc2ccccc2N1CCN1CCC(NCc2ccc(-c3cccs3)cc2)CC1 | 87% | 18% | 37% |
| COc1ccc(CN2CCN(CCOC(c3ccccc3)c3ccccc3)CC2)c(O)c1 | 96% | 84% | 19% |
| C/C=C1\CN2CC[C@H]1C[C@H]2[C@H](O)c1ccnc2ccc(OC)cc12.O=S(=O)(O)O | 99% | 61% | 0% |
| N#Cc1c(Cl)cccc1Oc1ccc(S(=O)(=O)NC2CCC(CN3CCC(c4c[nH]c5ccccc45)CC3)CC2)cc1 (configuration not stated) | 85% and 100% | 36% and 16% | 31% and 29% |

| Compound | Inhibition [1] | Inhibition [2] | Inhibition [3] |
| --- | --- | --- | --- |
| O=C(Nc1ccc(Oc2ccccc2)cc1)NC1CCC(CN2CCC(c3c[nH]c4ccccc34)CC2)CC1 (configuration not stated) | 100% | 97% | 55% |
| Cc1[nH]c2cc(Cl)ccc2c1C1=CCN(CCCCC2(C)C(=O)Nc3c(F)cccc32)CC1 (configuration not stated) | 90% | 74% | 14% |
| Oc1ccc2[nH]cc(C3=CCN(Cc4ccccc4)CC3)c2c1 | 94% | 67% | 1% |
| CCCc1ccc2c(c1O)CCC(N(CCC)CCC)C2.Cl (configuration not stated) | 90% | 23% | 0% |
| O=C(C=Cc1ccccc1Br)NC1CCC(CN2CCC(c3c[nH]c4ccccc34)CC2)CC1 (configuration not stated) | 100% | 57% and 32% | 36% and 43% |
| CCOc1ccc(Br)cc1/C=C/C(=O)Nc1ccc2c(c1)C1CCC2N1C.O=C(O)C(F)(F)F (configuration not stated) | 89% | 26% | 60% |
| C1=C(c2c[nH]c3ccccc23)CCN(Cc2ccccc2)C1 | 91% | 80% | 22% |
| Cc1cc(N(C)C2CCN(C)CC2)nc(Nc2ccc(Br)cc2)n1 | 100% | 92% | 0% |
| CC[C@H]1CN2CC[C@@H]1C[C@H]2[C@H](O)c1cc(N2CCC(N3CCCCC3)CC2)nc2ccc(OC)cc12 | 99% | 77% | 0% |
| Cc1cccc(C(=O)Nc2ccnc(N(C)C3CCN(CC(C)C)CC3)c2)c1.O=C(O)C(F)(F)F | 95% | 6% | 10% |
| Oc1ccc(Cl)cc1CN1CCC(CCOC(c2ccccc2)c2ccc(Cl)cc2)CC1 (configuration not stated) | 98% | 100% | 32% |
| O=C(/C=C/c1ccc(Cl)c(Cl)c1)NCCCCCN1C2CCC1CC(c1c[nH]c3ccc(O)cc13)C2 (configuration not stated) | 100% and 91% | 0% and 20% | 9% and 26% |
| COc1ccc(CN2CCN(CCOC(c3ccccc3)c3ccc(Cl)cc3)CC2)c(O)c1 (configuration not stated) | 99% | 98% | 12% |
| Cc1[nH]c2ccccc2c1C1CCN(CC2CCC(NC(=O)/C=C/c3ccc(Cl)c(Cl)c3)CC2)CC1 (configuration not stated) | 100% | 93% | 15% |
| CC(Cc1ccc(OCCCCOc2ccccc2)cc1)NCCC1CCCN1C (configuration not stated) | 99% | 98% | 100% |
| Oc1ccc(CN2CCN(CCOC(c3ccccc3)c3ccccc3)CC2)cc1Cl | 98% | 77% | 7% |
| Cc1ccc(/C=C/C(=O)NC2CCC(CN3CCC(c4c[nH]c5ccccc45)CC3)CC2)cc1 (configuration not stated) | 100% | 66% and 69% | 32% and 41% |
| CNC(=O)c1ccc2[nH]cc(C3CCN(CC4CCC(NC(=O)/C=C/c5ccc(Cl)c(Cl)c5)CC4)CC3)c2c1 (configuration not stated) | 100% | 90% | 0% |
| CN1C(=O)[C@H](NC(=O)[C@@H](Cc2ccccc2)NC(=S)Nc2ccccc2)N=C(c2ccccc2)c2ccccc21 | 86% | 23% | 0% |
| O=C(/C=C/c1ccccc1Cl)NC1CCC(CN2C3CCC2CC(c2c[nH]c4ccccc24)C3)CC1 (configuration not stated) | 100% | 98% | 56% |
| CCCCCCC(CC)c1cc(O)c2c(c1)OC(C)(C)c1ccncc1-2.Cl (configuration not stated) | 94% | 52% | 0% |
| O=C(/C=C/c1cc([N+](=O)[O-])ccc1Cl)NC1CCC(CN2CCC(c3c[nH]c4ccccc34)CC2)CC1 (configuration not stated) | 100% | 94% | 21% |
| Cc1cc(N)nc2cc(CNCCc3ccccc3Br)ccc12.Cl | 100% | 93% | 47% |
| CC(Cc1ccc(-c2nc3ccccc3[nH]2)cc1)NCC(O)c1cccc(C(F)(F)F)c1 (configuration not stated) | 97% | 90% | 33% |
| CC[C@H]1CN2CC[C@@H]1C[C@@H]2[C@@H](O)c1cc(-c2ccc(F)cc2)nc2ccc(OC)cc12.Cl | 98% | 64% | 18% |
| COc1ccc(NC(=S)NC(NC(=O)CF)C(Cl)(Cl)Cl)cc1[N+](=O)[O-] (configuration not stated) | 97% | 0% | 66% |
| Oc1ccccc1CNCC(O)c1cccc(C(F)(F)F)c1 (configuration not stated) | 100% | 97% | 1% |
